A selection: hits, their analogues and other compounds. The true share with any hit is near 3.5%.
TEAD-YAP inh – TEAD-YAP interaction inhibition. HEK-TIYL cells, TEAD-Gal4/YAP UAS-luciferase luminescence. inhibition, % at 9.12 µM. 640,000 compounds, 1.4% hits; in the data active = inhibition above about 32%
GPR151 ag – human GPR151 activation; Q8TDV0; PathHunter beta-arrestin GPR151 cells, luminescence; activation, % at 11.2 µM; 650,000 compounds, 1% hits; in the data active = activation above about 4.9%
MITF primary – human MITF inhibition, primary screen | inhibition, % at 2.6 µM | O75030 | 650,000 compounds, 0.91% hits | AlphaScreen MITF homodimerization, bead proximity signal; in the data active = inhibition above about 50%
FBW7 act – activators of human E3 ligase FBW7. Q969H0. AlphaScreen FBW7–phospho-cyclin E peptide binding, activator screen. normalized activity (activation), % at 26.1 µM. 650,000 compounds, 0.13% hits; in the data active = normalized activity above about 1.9%;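 also: purified mutant Fbw7 with reduced substrate affinity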
Target sequence (Q969H0 whole entry, looked up): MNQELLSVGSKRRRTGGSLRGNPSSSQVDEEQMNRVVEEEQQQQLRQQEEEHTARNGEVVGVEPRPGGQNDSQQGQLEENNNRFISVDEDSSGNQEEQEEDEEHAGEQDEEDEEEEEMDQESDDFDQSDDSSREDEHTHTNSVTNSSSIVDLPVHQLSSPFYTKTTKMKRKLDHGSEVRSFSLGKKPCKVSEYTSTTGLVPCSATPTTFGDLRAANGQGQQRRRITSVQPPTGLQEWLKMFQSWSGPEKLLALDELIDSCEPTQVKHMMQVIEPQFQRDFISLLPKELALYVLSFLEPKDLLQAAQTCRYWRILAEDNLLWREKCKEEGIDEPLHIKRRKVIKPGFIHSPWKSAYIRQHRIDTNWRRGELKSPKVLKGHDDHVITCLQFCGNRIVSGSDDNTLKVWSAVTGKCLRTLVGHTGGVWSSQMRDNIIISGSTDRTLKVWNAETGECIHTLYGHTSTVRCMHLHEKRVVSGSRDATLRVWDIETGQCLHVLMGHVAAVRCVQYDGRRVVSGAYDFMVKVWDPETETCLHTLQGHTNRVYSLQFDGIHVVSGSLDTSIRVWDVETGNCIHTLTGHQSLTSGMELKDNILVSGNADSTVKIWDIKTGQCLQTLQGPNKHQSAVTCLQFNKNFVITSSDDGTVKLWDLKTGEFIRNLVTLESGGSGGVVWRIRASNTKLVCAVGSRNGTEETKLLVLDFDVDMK
MITF inh conf – human MITF inhibition, confirmation; shares compounds with MITF primary; AlphaScreen MITF homodimerization, biotin/His-MITF beads; inhibition, % at 2.6 µM; 4,700 compounds, 16% hits;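 active = inhibition above a cutoff derived from the DMSO control wells, cut at about 28% in these data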;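 also: inhibitors lower the bead chemiluminescence by keeping MITF from dimerizing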
AlphaScreen DR – AlphaScreen optical interference, dose response counter-screen; shares compounds with MITF primary; AlphaScreen optical interference counterscreen, cell-free; IC50, µM; 480 compounds, 6% hits; AID 1259373; call rule not given here
AS interf ctr – AlphaScreen optical interference, counter-screen; shares compounds with MITF primary; LysRS AlphaScreen counterscreen, signal interference, triplicate; inhibition, % at 2.6 µM; 4,700 compounds, 7.6% hits;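 active = inhibition above a cutoff derived from the DMSO control wells, cut at about 30% in these data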
Hits are given with their value.

How did O=C(CCCn1c(=S)[nH]c2ccccc2c1=O)N1CCOCC1 do in these assays?
TEAD-YAP inh: inactive; GPR151 ag: inactive; MITF primary: 114; FBW7 act: inactive; MITF inh conf: inactive; AS interf ctr: inactive

How did Cc1c(C(=O)Nc2nc3ccccc3s2)sc2ncn(CC(=O)N3CCOCC3)c(=O)c12 do in these assays?
TEAD-YAP inh: inactive; GPR151 ag: inactive; MITF primary: inactive; FBW7 act: inactive

Results for CCCSc1nc2sc3c(c2c(=O)n1-c1ccc(C)cc1)CCC(C(C)(C)C)C3 (stereo not given) ?
TEAD-YAP inh: inactive; GPR151 ag: inactive; MITF primary: inactive; FBW7 act: inactive

What do the screens show for `Cc1ccc(NC(=O)Cc2cccs2)c(Br)c1`?
TEAD-YAP inh: inactive; GPR151 ag: inactive; MITF primary: inactive; FBW7 act: inactive

What do the screens show for `N#CC1=C(N)Oc2n[nH]c(-c3ccccc3)c2C1c1ccc([N+](=O)[O-])cc1Cl` (stereo not given)?
TEAD-YAP inh: inactive; GPR151 ag: inactive; MITF primary: inactive; FBW7 act: inactive

Results for c1ccc2c(CN3CCN(C4C5CC6CC(C5)CC4C6)CC3)c[nH]c2c1 (stereo not given) ?
TEAD-YAP inh: inactive; GPR151 ag: inactive; MITF primary: 65; FBW7 act: inactive; MITF inh conf: inactive; AS interf ctr: inactive

What do the screens show for `CC(C)n1c2ccccc2c2nnc(SCC(=O)Nc3ccc(OC(F)(F)F)cc3)nc21`?
TEAD-YAP inh: inactive; GPR151 ag: inactive; MITF primary: inactive; FBW7 act: inactive

What do the screens show for `O=[N+]([O-])c1ccccc1S(=O)(=O)N1CCN(C2CCCC2)CC1`?
TEAD-YAP inh: inactive; GPR151 ag: inactive; MITF primary: inactive; FBW7 act: inactive

What do the screens show for `CCCN(CCC)CCCn1cnc2c([nH]c3ccc(F)cc32)c1=O`?
TEAD-YAP inh: inactive; GPR151 ag: inactive; MITF primary: inactive; FBW7 act: inactive

How did O=C(O)c1cc(S(=O)(=O)Nc2ccncc2)ccc1O do in these assays?
TEAD-YAP inh: inactive; GPR151 ag: inactive; MITF primary: 66.3; FBW7 act: inactive; MITF inh conf: 42.6; AlphaScreen DR: inactive; AS interf ctr: inactive

How did O=C1C(=O)N(CC2CCCO2)C(c2ccco2)/C1=C(/O)c1ccc(Cl)cc1 (stereo not given) do in these assays?
TEAD-YAP inh: inactive; GPR151 ag: inactive; MITF primary: 53; FBW7 act: inactive; MITF inh conf: inactive; AS interf ctr: inactive

What do the screens show for `CCC(=O)c1ccc2c(c1)OCCO2`?
TEAD-YAP inh: inactive; GPR151 ag: inactive; MITF primary: inactive; FBW7 act: inactive

How did Nc1cc(=O)[nH]c(SCc2ccccc2CSc2nc(N)cc(=O)[nH]2)n1 do in these assays?
TEAD-YAP inh: inactive; GPR151 ag: inactive; MITF primary: inactive; FBW7 act: inactive

How did Cc1ccc(C(=O)Nc2ccccc2C#N)c(Cl)c1 do in these assays?
TEAD-YAP inh: inactive; GPR151 ag: inactive; MITF primary: 62.6; FBW7 act: inactive; MITF inh conf: inactive; AS interf ctr: inactive

Results for COCCn1nnnc1C(C(C)C)N1CCSCC1 (stereo not given) ?
TEAD-YAP inh: inactive; GPR151 ag: inactive; MITF primary: 59; FBW7 act: inactive; MITF inh conf: inactive; AS interf ctr: inactive

What do the screens show for `CC(=O)Nc1nc2ccc(S(=O)(=O)N3CCCCC3)cc2s1`?
TEAD-YAP inh: inactive; GPR151 ag: inactive; MITF primary: inactive; FBW7 act: inactive

What do the screens show for `CC(C)NC(=O)C1CCN(Cc2ccc(Cl)c(Cl)c2)CC1`?
TEAD-YAP inh: inactive; GPR151 ag: inactive; MITF primary: 51; FBW7 act: inactive; MITF inh conf: inactive; AS interf ctr: inactive

Results for Cc1cc(NC(=O)CN2CCC(Cn3c(C)nc4ccccc43)CC2)no1 ?
TEAD-YAP inh: 39; GPR151 ag: inactive; MITF primary: 79; FBW7 act: inactive; MITF inh conf: inactive; AS interf ctr: inactive

Results for CCOc1ccc2nc(N=C(NC(=O)c3ccccc3)NC(=O)c3ccccc3)nc(C)c2c1 ?
TEAD-YAP inh: inactive; GPR151 ag: inactive; MITF primary: 71.5; FBW7 act: inactive; MITF inh conf: inactive; AS interf ctr: inactive

Results for Cn1cccc1CN1CCN(Cc2ccccc2)CC1 ?
TEAD-YAP inh: inactive; GPR151 ag: inactive; MITF primary: 69.7; FBW7 act: inactive; MITF inh conf: inactive; AS interf ctr: inactive

Results for CNC(=O)COc1cc(-c2cn[nH]c2)ccc1NC(=O)C1COc2ccc(OC)cc2C1 (stereo not given) ?
TEAD-YAP inh: inactive; GPR151 ag: inactive; MITF primary: 66; FBW7 act: inactive; MITF inh conf: 52; AlphaScreen DR: inactive; AS interf ctr: inactive

What do the screens show for `C[C@@H](OCc1ccccc1)[C@@H]1NC(=O)[C@H]2CN(C(=O)NCc3ccccc3)CCN2C1=O`?
TEAD-YAP inh: inactive; GPR151 ag: inactive; MITF primary: 76; FBW7 act: inactive; MITF inh conf: 71; AlphaScreen DR: inactive; AS interf ctr: inactive

How did Cc1ccc2nsnc2c1NC(=O)c1ncn[nH]1 do in these assays?
TEAD-YAP inh: inactive; GPR151 ag: inactive; MITF primary: 52.5; FBW7 act: inactive; MITF inh conf: inactive; AS interf ctr: inactive

What do the screens show for `CN1CCN(Cc2cc(=O)oc3ccc4ccccc4c23)CC1`?
TEAD-YAP inh: inactive; GPR151 ag: inactive; MITF primary: inactive; FBW7 act: inactive

How did COc1ccc(-c2cc3nc(C)c(CCC(=O)N4CCCC4)c(C)n3n2)c(OC)c1 do in these assays?
TEAD-YAP inh: inactive; GPR151 ag: inactive; MITF primary: inactive; FBW7 act: inactive

Results for COC(=O)c1ccc(=O)c2nc3/c(=C/O)c(O)cc(=O)c3[nH]c12 ?
TEAD-YAP inh: inactive; GPR151 ag: inactive; MITF primary: 76.8; FBW7 act: inactive; MITF inh conf: 85.6; AS interf ctr: inactive

How did CSc1ccc(NC(=O)C2CC23CCN(C(=O)COc2ccccc2)CC3)cc1 (stereo not given) do in these assays?
TEAD-YAP inh: inactive; GPR151 ag: inactive; MITF primary: inactive; FBW7 act: inactive

How did COc1ccc(C(=O)N2CCN(C3CCC(c4ccccc4)CC3)CC2)cc1 (stereo not given) do in these assays?
TEAD-YAP inh: inactive; GPR151 ag: inactive; MITF primary: 56; FBW7 act: inactive; MITF inh conf: inactive; AS interf ctr: inactive

How did Fc1ccccc1CN1CCN(C2CCCCC2)CC1 do in these assays?
TEAD-YAP inh: inactive; GPR151 ag: inactive; MITF primary: 61.3; FBW7 act: inactive; MITF inh conf: inactive; AS interf ctr: inactive

What do the screens show for `CNC(=S)N1CCN(CCN2C(=O)c3cccc4cccc(c34)C2=O)CC1`?
TEAD-YAP inh: inactive; GPR151 ag: inactive; MITF primary: inactive; FBW7 act: inactive

How did CSc1ccc(S(=O)(=O)N2CCN(Cc3ccccc3)CC2)cc1 do in these assays?
TEAD-YAP inh: inactive; GPR151 ag: inactive; MITF primary: inactive; FBW7 act: inactive

What do the screens show for `COc1ccc(CC(NC=O)c2ccc(OC)c(OC)c2)cc1OC` (stereo not given)?
TEAD-YAP inh: inactive; GPR151 ag: inactive; MITF primary: inactive; FBW7 act: inactive

What do the screens show for `O=P(O)(O)C(O)(CCNC(=S)Nc1ccccc1)P(=O)(O)O`?
TEAD-YAP inh: inactive; GPR151 ag: inactive; MITF primary: 85.5; FBW7 act: inactive; MITF inh conf: 66.9; AlphaScreen DR: inactive; AS interf ctr: inactive

How did CN(Cc1ccccc1)C1CCN(Cc2ccncc2)CC1 do in these assays?
TEAD-YAP inh: inactive; GPR151 ag: inactive; MITF primary: 81; FBW7 act: inactive; MITF inh conf: inactive; AS interf ctr: inactive

Screens: PubChem, The Scripps Research Institute Molecular Screening Center
